The structures appear in SMILES notation. Results filed as inconclusive are left out. Activity calls are given as the source filed them. Rule for the calls, unless noted: active = hit-call score of the fitted dose curve at least 0.9, where 1 is the maximum; inactive = score below 0.9.

Test system in the first experiment: not listed separately
Description: ATG_VDRE_CIS: Attagene CIS-FACTORIAL HepG2 Assay for human Vitamin D Receptor Element (VDRE) (AID 2282968). Particulars: HepG2 VDRE cis-reporter transcription, actives raise or lower the signal. In a few lines:
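Cell-based multiplexed reporter format in human liver HepG2 cells, 24 h post-dose. Fluorescence from capillary electrophoresis of reporter cDNA gives the signal, with DMSO as negative control and baseline.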
As usually defined, the AC50 is the midpoint of the concentration-response curve, whichever way the signal moves. Consider `Cc1c(F)c(F)c(COC(=O)C2C(/C=C(\Cl)C(F)(F)F)C2(C)C)c(F)c1F` (configuration not stated), for which the AC50 was 18 µM (active).

`O=C(O)COc1nc(Cl)c(Cl)cc1Cl`: the outcome was inactive. On the same count and under the same terms, in the case of `CCOC(=O)C(Cl)Cc1cc(-n2nc(C)n(C(F)F)c2=O)c(F)cc1Cl` (configuration not stated) it was “inactive”; in that of `CCNc1nc(Cl)nc(NCC)n1`, “inactive”. Still for that read-out and setting: to `N#CC(CCc1ccc(Cl)cc1)(Cn1cncn1)c1ccccc1` (configuration not stated) belongs “inactive”. For `CCOP(=S)(OCC)SCn1c(=O)oc2cc(Cl)ccc21`, the AC50 was 13.8 µM (active).

As to `Fc1ccc(Oc2ccnc3cc(Cl)cc(Cl)c23)cc1`, the result was inactive. The same measure, in the same setting: in the case of `CCON=C(CC)C1=C(O)CC(c2c(C)cc(C)cc2C)CC1=O` (configuration not stated) it was “inactive”. As for `Cc1ccc(-c2c(Cl)nc(C#N)n2S(=O)(=O)N(C)C)cc1`, the AC50 was 11.9 µM (active).

Regarding `CC(Oc1ccc(Cl)cc1Cl)C(=O)O` (configuration not stated), the result was inactive. On the same count and under the same terms, in the case of `CCNc1nc(Cl)nc(NC(C)C)n1` it was “inactive”. Still for that read-out and setting: in the case of `COC(=O)C(C)Oc1ccc(Oc2ccc(Cl)cc2Cl)cc1` (configuration not stated) it was “inactive”; in that of `Cc1cc(Cl)ccc1OCC(=O)O`, “inactive”. On the same count and under the same terms, to `CN(C)C(=S)SSC(=S)N(C)C` belongs “inactive”. Turning to `CC(C)Oc1cc(-n2nc(C(C)(C)C)oc2=O)c(Cl)cc1Cl`, the AC50 was 0.667 µM (active).

For the compound `CC1=C(C(=O)Nc2ccccc2)SCCO1`, the result was inactive. On the same count and under the same terms, to `COP(N)(=O)SC` (configuration not stated) belongs “inactive”.

As for `O=C(Nc1ccccc1)Nc1ccnc(Cl)c1`, the AC50 was 50 µM (active). On the same count and under the same terms, to `CC1COC(Cn2cncn2)(c2ccc(Oc3ccc(Cl)cc3)cc2Cl)O1` (configuration not stated) belongs 3.17 µM (active). On to `C=CC1(C)OC(=O)N(c2cc(Cl)cc(Cl)c2)C1=O` (configuration not stated), for which the compound was classed as inactive.

The next experiment deals with Nuclear receptor subfamily 1 group I member 3 (Homo sapiens) (UniProt Q14994). Description: ATG_CAR_TRANS: Attagene TRANS-FACTORIAL HepG2 Assay for human Constitutive Androstane Receptor (CAR) (AID 2282969; active = hit-call score of the fitted dose curve at least 0.9, where 1 is the maximum;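 note: activators raise reporter mRNA above DMSO so AC50 marks induction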). Particulars: HepG2 Attagene TRANS-FACTORIAL CAR reporter. A digest of the protocol: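 HepG2 cells transiently transfected with GAL4-UAS reporter units; TRANS format reads activity of exogenous chimeric NR-Gal4 protein. After 24 h dosing, reporter mRNA quantified by RT-PCR, 6-FAM labelling and capillary electrophoresis; gain of signal fitted against DMSO.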
Nuclear receptor subfamily 1 group I member 3 (Homo sapiens), sequence (Q14994 whole entry, looked up, the tested form may be a part): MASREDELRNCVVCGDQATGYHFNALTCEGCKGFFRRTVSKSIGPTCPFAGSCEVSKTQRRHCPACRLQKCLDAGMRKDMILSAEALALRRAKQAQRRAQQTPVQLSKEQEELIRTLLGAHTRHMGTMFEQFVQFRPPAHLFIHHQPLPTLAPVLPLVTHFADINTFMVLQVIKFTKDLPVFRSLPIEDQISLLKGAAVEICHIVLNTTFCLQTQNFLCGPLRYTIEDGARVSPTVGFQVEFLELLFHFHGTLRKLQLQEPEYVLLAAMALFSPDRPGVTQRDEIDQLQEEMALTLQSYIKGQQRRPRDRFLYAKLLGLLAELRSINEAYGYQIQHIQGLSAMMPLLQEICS
As for `COc1cnc(OC)n2nc(NS(=O)(=O)c3c(OCC(F)F)cccc3C(F)(F)F)nc12`, the call was inactive. The same measure, in the same setting: to `CCOC(=O)C(Cl)Cc1cc(-n2nc(C)n(C(F)F)c2=O)c(F)cc1Cl` (configuration not stated) belongs “inactive”; to `CCNc1nc(Cl)nc(NCC)n1`, “inactive”.

Take `CCOP(=S)(OCC)SCn1c(=O)oc2cc(Cl)ccc21`: the result was inactive. Same read-out and setting: to `CS/C(C)=N/OC(=O)N(C)SN(C)C(=O)O/N=C(\C)SC` belongs “inactive”.

For `Fc1ccc(Oc2ccnc3cc(Cl)cc(Cl)c23)cc1`, the compound was classed as inactive. With `CCOc1cc(Oc2ccc(C(F)(F)F)cc2Cl)ccc1[N+](=O)[O-]`, the outcome was inactive. Same read-out and setting: to `COC(=O)C(C)Oc1ccc(Oc2ccc(Cl)cc2Cl)cc1` (configuration not stated) belongs “inactive”; to `Cc1cc(Cl)ccc1OCC(=O)O`, “inactive”.

With `C#CCOS(=O)OC1CCCCC1Oc1ccc(C(C)(C)C)cc1` (configuration not stated), the outcome was inactive. Same read-out and setting: to `CC(C)Oc1cc(-n2nc(C(C)(C)C)oc2=O)c(Cl)cc1Cl` belongs “inactive”.

For `COP(N)(=O)SC` (configuration not stated), the call was inactive.

Source of the values: PubChem BioAssay (EPA / NIEHS).
